Compound activity from PubChem BioAssay.
FBW7 act: FBW7 E3 ligase activators, primary screen, biochemical, AlphaScreen, human; AlphaScreen FBW7–phospho-cyclin E peptide binding, activator screen; normalized activity (activation), % at 26.1 µM; 0.13% of 650,000 active; F-box/WD repeat-containing protein 7 (Homo sapiens), Q969H0; in the data active = normalized activity above about 1.9%;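 also: purified mutant Fbw7 with reduced substrate affinity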
Target sequence (Q969H0 whole entry, looked up): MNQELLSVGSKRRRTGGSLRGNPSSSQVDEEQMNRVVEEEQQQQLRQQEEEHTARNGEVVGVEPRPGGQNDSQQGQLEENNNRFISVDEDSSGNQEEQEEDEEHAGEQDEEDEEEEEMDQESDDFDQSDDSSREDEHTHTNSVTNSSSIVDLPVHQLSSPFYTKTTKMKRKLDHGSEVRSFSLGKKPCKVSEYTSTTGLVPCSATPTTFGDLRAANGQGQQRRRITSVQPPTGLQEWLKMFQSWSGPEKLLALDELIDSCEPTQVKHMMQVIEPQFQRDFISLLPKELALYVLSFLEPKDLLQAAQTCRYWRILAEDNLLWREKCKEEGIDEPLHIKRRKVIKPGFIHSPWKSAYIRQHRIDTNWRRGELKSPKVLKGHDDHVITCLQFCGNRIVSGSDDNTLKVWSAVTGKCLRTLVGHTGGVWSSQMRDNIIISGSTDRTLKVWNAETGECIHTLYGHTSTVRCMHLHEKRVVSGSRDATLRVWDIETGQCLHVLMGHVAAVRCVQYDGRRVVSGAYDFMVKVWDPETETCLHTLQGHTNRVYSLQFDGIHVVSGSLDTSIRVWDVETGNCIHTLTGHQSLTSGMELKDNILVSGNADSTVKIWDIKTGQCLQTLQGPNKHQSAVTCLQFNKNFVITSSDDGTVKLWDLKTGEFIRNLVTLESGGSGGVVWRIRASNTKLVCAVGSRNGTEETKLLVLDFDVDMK
GPR151 ag: activators of human GPR151, primary screen, cell-based, PathHunter beta-arrestin, luminescence | G-protein coupled receptor 151 (Homo sapiens), Q8TDV0 | PathHunter beta-arrestin GPR151 cells | activation, % at 11.2 µM | 1% of 650,000 active | AID 1508602, 2020; in the data active = activation above about 4.9%;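 also: 0% = median of compound wells and 100% = cells with positive control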
MITF inh: MITF inhibitors, primary screen, biochemical, AlphaScreen, human; 0.91% of 650,000 active; Microphthalmia-associated transcription factor (Homo sapiens), O75030; AlphaScreen MITF homodimerization, bead proximity signal; inhibition, % at 2.6 µM; in the data active = inhibition above about 50%;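 also: 0% = vehicle wells with protein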
TEAD-YAP inh: TEAD-YAP interaction inhibition, primary screen, TEAD-YAP interaction inhibitor project, luminescence, HEK-TIYL cells. TEAD-Gal4/YAP UAS-luciferase luminescence. inhibition, % at 9.12 µM. 1.4% of 640,000 active. AID 1259422, 2018; in the data active = inhibition above about 32%;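 also: 0% = median of test compound wells and 100% = reference inhibitor wells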
The depositor's hits bear a star. The list is not random: actives were taken first. Their share in the collection is about 3.4%.

SMILES	FBW7 act	GPR151 ag	MITF inh	TEAD-YAP inh
N#CCc1ccc2c(c1)OCCCO2	0	0	2	-5
COc1ccc(/C=N/NC(=O)C23CC4CC(CC(C4)C2)C3)c(OC)c1OC	0	0	5	-14
O=c1c(O)c(-c2cc(O)c(O)c(O)c2)oc2cc(O)cc(O)c12	0	0	82*	2
COc1ccc(C2C(C#N)=C(N)Oc3cc(N(C)C)ccc32)cc1Br (configuration not stated)	0	1	-3	8
Cc1nc2ccccn2c1C(=O)NC1CCCc2ccccc21 (configuration not stated)	0	2	1	40*
COc1ccc(C(=O)N2CCN(Cc3ccc(SC)cc3)CC2)cc1OC	0	-1	45	45*
CCn1c2ccccc2c2cc(CN3CCN(C(=O)c4c(OC)cccc4OC)CC3)ccc21	0	-1	40	-6
C=CCNc1ncnc2c1cnn2-c1ccc(C)cc1C	0	0	8	-8
Cc1ccc(/C(C#N)=C\c2ccc3c(c2)OCCO3)cc1	0	-4	-7	56*
CCN(CC)S(=O)(=O)c1ccc(-c2csc(=Nc3cccc(C(F)(F)F)c3)n2CCc2ccc(S(N)(=O)=O)cc2)cc1	0	-1	0	-12
CNCc1cc(Br)c(OC)c(OC)c1	0	-1	34	5
Cc1nc2ccccc2n1CC1CCN(S(=O)(=O)/C=C/c2ccccc2)CC1	0	0	-3	33*
COc1cccc(C(=O)Nn2c(-c3ccc(Br)cc3)nc3ccccc3c2=O)c1	0	0	8	3
Cc1cc(=O)[nH]c(N/N=C/c2ccc(O)c(O)c2O)n1	-1	2	100*	-9
CC(C)[C@@H](CO)Nc1ccc2ncc(-c3cccc(O)c3)n2n1	0	-1	18	39*
FC(F)(F)c1cccc(CNc2ncnc3sccc23)c1	0	4	-13	46*
C#CCNC(=O)NC(=O)c1sc2ccccc2c1Cl	0	0	-7	-36
O=C1CCCN1CCCNc1nc(Nc2ccc(N3CCOCC3)cc2)c2ncn(-c3ccsc3)c2n1	0	0	19	47*
CCCCOC(=O)c1cccc(NC(=O)c2ccc(C(C)(C)C)cc2)c1	0	1	-7	52*
COC(=O)Nc1ccc(S(=O)(=O)N2CCCc3ccccc32)cc1	0	2	7	56*
O=C(Cc1cccs1)NCCn1nnn(-c2ccccc2)c1=O	0	0	4	0
OCCC1CCCCN1c1ccnc2c(-c3ccc(Cl)cc3)cnn12 (configuration not stated)	0	0	-11	47*
COc1cc(/C=N/NC(=O)Cn2c3ccccc3c(=O)c3ccccc32)ccc1O	0	2	13	53*
C#CC(O)(c1ccc(OC)cc1)c1ccc(OC)c2ccccc12 (configuration not stated)	0	0	0	56*
c1ccc(CN2CCN(c3ncnc4c3nnn4Cc3ccccc3)CC2)cc1	0	1	8	3
SMILES	FBW7 act	GPR151 ag	MITF inh	TEAD-YAP inh
O=C(N/N=C\c1ccc(O)cc1)c1ccccn1	0	-7	6	42*
OCC1CCCN1c1cc(Nc2ccc3c(c2)OCO3)ncn1 (configuration not stated)	0	-1	3	37*
CCC(C)N(C(=O)CCl)C1CCS(=O)(=O)C1 (configuration not stated)	0	2	12	56*
CC(=O)C1=C(O)C(=O)N(c2nc3ccccc3s2)C1c1ccccc1F (configuration not stated)	0	1	15	-77
CC1=CC(C)(C)NC(=S)N1c1ccc(Cl)cc1	0	1	15	6
CN1CCS/C1=C/C=C1\SC(=S)NC1=O	0	3	7	-38
Cc1sc(NC(=O)c2ccco2)c(C(c2cccnc2)N2CCN(c3ccccc3F)CC2)c1C (configuration not stated)	0	0	-14	37*
CCOCCCNCC(O)COc1c(Cl)cccc1Cl (configuration not stated)	0	-1	30	52*
O=C(Nc1nc(-c2cccc([N+](=O)[O-])c2)cs1)c1ccc(S(=O)(=O)N2CCCc3ccccc32)cc1	1	-1	-5	-3
Cc1cccc(NC(=O)Cn2ncc3ccccc32)c1C	0	-2	12	11
O=C(COC(=O)c1ccc(F)c(S(=O)(=O)N2CCOCC2)c1)c1ccc(Cl)cc1	1	2	-3	1
Oc1c(C(c2cccnc2)N2CCCCC2)ccc2cccnc12 (configuration not stated)	0	0	92*	14
CCOC(=O)C1C(=O)C=C(c2cccc(OC)c2)CC1c1ccccc1C (configuration not stated)	0	1	-4	9
COCCOC(=O)C1=C(C)NC2=C(C(=O)CC(c3ccccc3)C2)C1c1ccc(OCc2ccccc2)cc1 (configuration not stated)	3.4*	0	9	-10
CC[n+]1ccc(/C=C/c2ccc(N(C)C)cc2)cc1	0	1	1	82*
CN(Cc1ccccc1)C(=O)CSc1nc2cc(C(=O)NCC3CCCO3)ccc2c(=O)n1Cc1ccco1 (configuration not stated)	0	1	-5	38*
CC(CNCC1CCCO1)COc1ccc(Cl)cc1 (configuration not stated)	0	1	47	4
COc1ccc(N2C(=O)NC3CC2(C)Oc2ccc(Cl)cc23)cc1OC (configuration not stated)	2.2*	1	-1	6
COc1cc(N)c(Cl)cc1C(=O)OCC(=O)N(C)C1CCS(=O)(=O)C1 (configuration not stated)	0	1	2	1
CN(C)C(=O)n1nnc2ccccc21	0	0	14	59*
COc1cccc(C(=O)Nc2noc3ccccc23)c1	0	-9	-9	57*
COc1ccc(CNc2ccnc3c(-c4cccc(C(=O)NCCN(C)C)c4)cnn23)cc1	0	-1	1	-52
CC(C(=O)Nc1ccccc1F)N1C(=O)c2ccccc2S1(=O)=O (configuration not stated)	0	-1	-15	-1
O=C(c1ccncc1)N1CCN(Cc2cccc(Oc3ccccc3)c2)CC1	1	-1	35	7
